The values that follow come from PMC13494018.

The target of this assay is PDL1, Q9NZQ7.

Values without a mark were called inactive. The rule behind the calls is not given here.

PDL1, Q9NZQ7, sequence (Q9NZQ7 whole entry): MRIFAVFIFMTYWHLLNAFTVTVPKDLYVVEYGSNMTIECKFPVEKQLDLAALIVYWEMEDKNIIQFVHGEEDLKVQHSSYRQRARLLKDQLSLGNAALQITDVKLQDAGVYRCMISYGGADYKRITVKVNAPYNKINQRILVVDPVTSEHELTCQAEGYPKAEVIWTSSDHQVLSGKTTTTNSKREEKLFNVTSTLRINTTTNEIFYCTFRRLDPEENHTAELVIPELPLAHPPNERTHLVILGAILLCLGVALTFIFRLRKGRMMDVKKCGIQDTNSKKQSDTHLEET

B1: d8r1_design_ppi_460_dldesign_0_cycle1_af2pred (protein)
chain: DETGERKATALAAISATVAAAKAAIDANAADPAAAQAALDAAKKALAAIAAKSGLPSVKGVAETAAKKLAAYATAVAAAAA
As to B1, the “binding in a display sort” value was “not found”.

B2: d8r1_design_ppi_271_dldesign_0_cycle1_af2pred (protein)
chain: ADAALAALIAEAAQAAYDDGPRGIAALAGALLRAFPSLSAETLAAIIAATAADPAAAAALIAALAAAHPEAAPALAAELRALLAELA
On to B2, for which the “binding in a display sort” value is “not found”.

B3: d8r1_design_ppi_660_dldesign_0_cycle1_af2pred (protein)
chain: EQAELEALAAAAKAAAAQAYALALASRAQAPAAYAALQQAFALAAQLPEEVAAELKAAAAQALADGLLAREKAE
Turning to B3, the “binding in a display sort” value is “not found”.

B4: d8r1_design_ppi_888_dldesign_0_cycle1_af2pred (protein)
chain: ATEEEKEKLKKLVEELLKAGKEGTVEEAKKAAEKLVEAAKKASLEAVLAGIAEVAKAAAELAKVNPEAAEVAREAAIELAKIALEKAD
On to B4, for which the “binding in a display sort” value was “not found”.

B5: d8r1_design_ppi_978_dldesign_0_cycle1_af2pred (protein)
chain: MKHLEEQRKAAEKVAEKAAKEAEKEIAKVVSEEEAKKLAEKLKEQSKTSNELLVEKHKDLPVEEIEKLAERNAKGLALRALAIAKE
For the molecule B5, the “binding in a display sort” value was “not found”.

B6: d8r1_design_ppi_179_dldesign_0_cycle0_af2pred (protein)
chain: STAARNAAAGIAAAAKENPKSGAKLGKGAIDVLAKKDKKEAAEAAKLAAEQAKAAGKEEVAKEMEELAKKVEAEI
Take B6: the “binding in a display sort” value is “not found”.

B7: d8r1_design_ppi_723_dldesign_0_cycle0_af2pred (protein)
chain: GGKSIAEIARIHGARTAAAVLAETGDAAAAAKIKAVAEKAAKEIEKASDNYDKMAEIFRKMVEEIEKITAAAKAAAA
Take B7: the “binding in a display sort” value is “not found”.

B8: d8r1_design_ppi_860_dldesign_0_cycle1_af2pred (protein)
chain: DEAYELAAKALAEAAKLRAAADAALAAAGAAGAVEAAALFTAAVKVLEETAKKLKELGSSLGDFTAAAAEREAARAAARIAAALA
As for B8, the “binding in a display sort” value was “not found”.

B9: d8r1_design_ppi_1034_dldesign_0_cycle1_af2pred (protein)
chain: DQAFTDAAAAAKALAAIPKYKALGDSLAARVAALAAAAAAARAAGAADPATAAEDAAAAAALAAAAKNIGDFAKAMLKAIEEDE
On to B9, for which the “binding in a display sort” value is “binds (active)”.

B10: d8r1_design_ppi_1212_dldesign_0_cycle1_af2pred (protein)
chain: AAALAEKLVATALAIGDAVLKKYPEAFGAKLAAARALIAADPVAGIRALGEAAAEVAPAEIAPGIRSMLNAIADRAAELLA
As for B10, the “binding in a display sort” value is “not found”.

B11: d8r1_design_ppi_1429_dldesign_0_cycle0_af2pred (protein)
chain: SSLESEERLRRMAEGIAERTLRVVERLAKEDLETARRAAENTRGLLAKLGPVAAKIGEETWERAEAILAAIA
Consider B11, for which the “binding in a display sort” value was “not found”.

B12: d8r1_design_ppi_80_dldesign_0_cycle1_af2pred (protein)
chain: ETPEEKANALFRAFNNVATYAAAKVPALAAAAAAAIAASADPAKLGAAAAAFAAAAAATPAAAALGTSAQAIADKAVATAK
In the case of B12, the “binding in a display sort” value was “not found”.

B13: d8r1_design_ppi_312_dldesign_0_cycle1_af2pred (protein)
chain: ALEEALRATAALVGTASQILAKEDPALAKEVAARILATAVKDPAEAAKLLKEVAKEAKERGWPAAEYYAAAAEALKAAAEA
Take B13: the “binding in a display sort” value is “not found”.

B14: d8r1_design_ppi_290_dldesign_0_cycle0_af2pred (protein)
chain: SREEAERLKEEIERLAREGIAGDAETAARAMREIHELAIRSTELDPEDAAEVNQKAAEAMLRVGDAREAMLAA
On to B14, for which the “binding in a display sort” value was “not found”.

B15: d8r1_design_ppi_763_dldesign_0_cycle1_af2pred (protein)
chain: MEKAKELAAKGDALEEEAAKATPEEAAKLYREASKYYAEAARLLLPLGDENPEIGKVVKELMAKASASYQKAVALEA
Regarding B15, the “binding in a display sort” value was “not found”.

B16: d8r1_design_ppi_1247_dldesign_0_cycle1_af2pred (protein)
chain: SSNKETSKLIREAMKIIGESLAAARAAVAAGDKAAAQAAVDAGVAKIEELAKKSKDPATKETLLKLAENLRRQGARVIA
B16: the “binding in a display sort” value was “not found”.

B17: d8r1_design_ppi_217_dldesign_0_cycle1_af2pred (protein)
chain: GDAVMEAAAAISNAAAAAIAAAKADPAKADEALAAATATAKALADATGKPLVKAVAKGATARVAAVAAAVKAAA
Take B17: the “binding in a display sort” value is “not found”.

B18: d8r1_design_ppi_705_dldesign_0_cycle0_af2pred (protein)
chain: MTPSTRAMLHIGRANAAAQALAADPAAAAAAVAEEMAAAAREAAKASPEVREQNLRAMDAAVAALKAANPAVGAAARAAMEEELARL
With B18, the “binding in a display sort” value is “not found”.

B19: d8r1_design_ppi_1358_dldesign_0_cycle1_af2pred (protein)
chain: AAAESAALAAALAALRKTEVGPFARQYIIYRLLAQVAEAKGDEETAKRAKAKAEELAKAYPEAAAAADAALALAQAALAA
As for B19, the “binding in a display sort” value was “binds (active)”.

B20: d8r1_design_ppi_1032_dldesign_0_cycle0_af2pred (protein)
chain: SEEEENKEKAEALEKAAKNTTAIGDEKAAKDAAGKEKGAKAYNGAAALYEAAAKVSSPERAKEFKAKAAEAKAKAAAAQAAAAA
Consider B20, for which the “binding in a display sort” value is “not found”.

B21: d8r1_design_ppi_480_dldesign_0_cycle1_af2pred (protein)
chain: SAAAATEAKAKAWAAEIIAAAKADPAAAAALATEVVATASEEEIRTLLNILAQQAFKSPDGLTALTAVSAAVAARYA
On to B21, for which the “binding in a display sort” value is “not found”.

B22: d8r1_design_ppi_655_dldesign_0_cycle0_af2pred (protein)
chain: SDAKAAAQAAKNGAESATEKANEYEAKGKATGDKALLAKAKTLYDSAATLYAFGTKESGGEYQANLDAAKAKAAAAAALLA
For the molecule B22, the “binding in a display sort” value is “not found”.

B23: d8r1_design_ppi_877_dldesign_0_cycle0_af2pred (protein)
chain: ALRAATEALLAEAERLREEILELGRAAESESVRNFAEGVAREVERLIAEAKAAAADPEAALALAQAALRTAREGLAGVRALTAAKAE
Consider B23, for which the “binding in a display sort” value is “not found”.

B24: d8r1_design_ppi_473_dldesign_0_cycle1_af2pred (protein)
chain: STAEYLAQQQAALDATLAALDAAAAAVRTSAAGKALGDAAKKAMEIAKKLPVSVQLAVAQNQLAALQAAL
As to B24, the “binding in a display sort” value is “not found”.

B25: d8r1_design_ppi_1231_dldesign_0_cycle1_af2pred (protein)
chain: MTEEEMAALVQAARDAAKAAAAAAGPAVAPTMAAMVALAEEERDNPGELESIAQSVATAAARAVAAAAAAA
As for B25, the “binding in a display sort” value is “not found”.

B26: d8r1_design_ppi_480_dldesign_0_cycle0_af2pred (protein)
chain: SEEEERRRRAEEAADEIVAAAKADPAAAAALAAEFVATSSEEERRLLANILAQKAFEDDAGLTALRAFSLALAEAVA
For B26, the “binding in a display sort” value was “not found”.

B27: d8r1_design_ppi_156_dldesign_0_cycle1_af2pred (protein)
chain: MEEEKKKEEEEQKEAERMAKALENAIDAIEARVKAAPAAEQPALAKAADNAAAAADVLKKKDPELGQKVKDRANAVLAAARAK
Consider B27, for which the “binding in a display sort” value was “not found”.

B28: d8r1_design_ppi_1413_dldesign_0_cycle1_af2pred (protein)
chain: GSLLEELAKKEEELKDEEKMLKAHENALEIGIKKAEEDPAKGAKILENLAKNAEAAAKKASPEIAKKFKELAERAKKAAKEAKKKAA
With B28, the “binding in a display sort” value was “not found”.

B29: d8r1_design_ppi_259_dldesign_0_cycle1_af2pred (protein)
chain: AAAAARLATALANAIAGTNTIKKASTAKSASQFLAASTDRLATLYAADPALVAKLRAAAAAAKAGVDAGLAAAKEALAAATAAG
B29: the “binding in a display sort” value was “not found”.

B30: d8r1_design_ppi_1086_dldesign_0_cycle1_af2pred (protein)
chain: AAAAVAAAAAAGGEAAMAEFLDLSNPEQGKELKDKAAAKVAALAAANPAVAAQINAAYNAQLARGKALAAEARADK
For B30, the “binding in a display sort” value is “not found”.

B31: d8r1_design_ppi_178_dldesign_0_cycle1_af2pred (protein)
chain: ATEAVAQAIVLAAKRAAALPNAATAVANLAALVALLIEDPRVAEGAVEGAKEAAKALEAAGRTEEAKALLSAAEAAVAETAAKRA
B31: the “binding in a display sort” value was “not found”.

B32: d8r1_design_ppi_1444_dldesign_0_cycle0_af2pred (protein)
chain: MEELLARIEEALKRAKEVLKEAKKYSPGAEAIAKAALEAAERALALARAGPERAAEAERELRAAENAIAAAEKLLEA
B32: the “binding in a display sort” value was “not found”.

B33: d8r1_design_ppi_1301_dldesign_0_cycle1_af2pred (protein)
chain: AENEADFNALKRVAQSILDRAAELAAAGADRALVERLAASAVQAAELAAEEGTPEEGAALIAETRAAVAAVLAA
For B33, the “binding in a display sort” value is “not found”.

B34: d8r1_design_ppi_433_dldesign_0_cycle0_af2pred (protein)
chain: SEEEERKEIEEEGRAMARALRTSARHHAELAKKDPAAGRAAFDADAAAIRAGATPEQQPLVDAAVAEGRALLDAVEAAL
Regarding B34, the “binding in a display sort” value was “not found”.

B35: d8r1_design_ppi_136_dldesign_0_cycle1_af2pred (protein)
chain: SAAEEAARKSLFAVADSILAANLARAKAAAAAGDAAAAAAALQNTRDGGEMVTKMALARGDEETAAELAARFAAAAAEIAAILAA
For B35, the “binding in a display sort” value is “not found”.

B36: d8r1_design_ppi_1459_dldesign_0_cycle1_af2pred (protein)
chain: EKAEKLRKLAKKLKELGKKIAEGDEEEAKKAAKEAAKAAREAGKISPQGKTLEYLGKKTEEAAKAGDKKTAASLADAAAALMEALAD
Consider B36, for which the “binding in a display sort” value was “not found”.

B37: d8r1_design_ppi_1245_dldesign_0_cycle0_af2pred (protein)
chain: SVAEQRAELAAIVDRTLAAAAAEDPRAAGRAGAAELARLLARSSDEVKPAANAAIAAFNTLIRDPAAGAAALEAVRAELA
As for B37, the “binding in a display sort” value was “not found”.

B38: d8r1_design_ppi_1486_dldesign_0_cycle0_af2pred (protein)
chain: SEELEKAKEEARKARERLLRLAEEAAAVDPAVAAAGRNAAAGAEKLISTGSLGSARAGKAIAEAAARRAEAVLAAAAAA
Regarding B38, the “binding in a display sort” value was “not found”.
